Test results from PubChem BioAssay AID778 (Sanford-Burnham Center for Chemical Genomics, 2007).
The campaign covered roughly 96,000 compounds. About 20,000 (21%) were called active. A selection follows. Unmarked numbers belong to inactive results.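 Rule for the calls: active = CYP2C19 inhibition above a set limit at 5 µM in the primary screen (cut at about 50% in these data); inactive = the rest.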

Biological target: Cytochrome P450 2C19 (Homo sapiens) (UniProt P33261)
Assay: blockers of cytochrome P450 2C19 activity – biochemical, luminescence, ADME assay, primary screen (AID 778);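 note: plate controls were negative control wells for no effect and 2.5 mM tranylcypromine positive control for full effect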
Settings: CYP2C19 Supersomes, luciferin-H EGE luminescence, 30 min; at 5 µM; hits give high values

Sequence of Cytochrome P450 2C19 (Homo sapiens) (P33261 whole entry, looked up): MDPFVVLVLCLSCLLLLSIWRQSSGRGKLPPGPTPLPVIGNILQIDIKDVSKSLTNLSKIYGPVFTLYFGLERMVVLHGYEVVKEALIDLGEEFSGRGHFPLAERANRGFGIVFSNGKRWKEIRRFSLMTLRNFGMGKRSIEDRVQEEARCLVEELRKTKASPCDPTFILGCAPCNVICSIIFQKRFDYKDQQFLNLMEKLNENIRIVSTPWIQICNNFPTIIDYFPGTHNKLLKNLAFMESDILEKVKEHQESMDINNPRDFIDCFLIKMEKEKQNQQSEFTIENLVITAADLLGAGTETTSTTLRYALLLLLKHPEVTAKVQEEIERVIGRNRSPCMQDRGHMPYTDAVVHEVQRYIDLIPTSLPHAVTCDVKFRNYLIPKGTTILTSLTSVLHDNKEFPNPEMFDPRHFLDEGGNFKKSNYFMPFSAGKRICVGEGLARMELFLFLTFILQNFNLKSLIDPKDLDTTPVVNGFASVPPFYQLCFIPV

Compound	inhibition
COCCNS(=O)(=O)c1cc(Br)ccc1OC	66.9% (active)
O=C(c1ccco1)N1CCN(C(=O)C2CC(c3ccc(Cl)c(Cl)c3)=NO2)CC1 (centres undefined)	53.8% (active)
COc1ccccc1NC(=O)CSc1nnc(Cn2nnc(-c3ccccc3)n2)n1-c1ccccc1	27.4%
CCCCN(C)Cc1c(C)[nH]c2ccc(Cl)cc2c1=O	-11.4%
CN(C)CCCNc1c2c(c(C#N)c3nc4ccccc4n13)CCC2	0%
CC(C)N(C(=O)Cn1c(SCC(=O)N2CCN(c3ccccc3)CC2)nc2ccccc21)C(C)C	6.9%
Cc1ccc(N2C(=O)c3ccccc3C2(O)c2ncc[nH]2)cc1 (centres undefined)	5.2%
O=C(c1ccco1)N1CCN(C(=O)C2CCCN(S(=O)(=O)c3cccc4nsnc34)C2)CC1 (centres undefined)	1.6%
COc1ccc(NC2CC(=O)N(C)C2=O)cc1 (centres undefined)	-10.3%
Cc1nc2ncnn2c(C)c1CCC(=O)N1CCN(C(=O)c2ccco2)CC1	-9.1%
CCCc1nc2oc3c(OCC)ncnc3c2c2c1COC(C)(C)C2	-9.9%
O=C(Cn1c(=O)n(Cc2ccco2)c(=O)c2ccccc21)NCC1CCCO1 (centres undefined)	7.3%
O=C(c1cnn2ccccc12)N1CCc2ccccc21	25.2%
COc1cccc(/C=N/NC(=O)c2cccc([N+](=O)[O-])c2)c1OS(=O)(=O)c1ccc(C)cc1	1.4%
CCn1c(=N)c(S(=O)(=O)c2ccc(F)cc2)cc2c(=O)n3ccccc3nc21	69.6% (active)
Cc1ccccc1NC(=O)C(C)c1ccc(-c2ccccc2)c(F)c1 (centres undefined)	7.1%
CC(=O)Nn1cc2c(=O)n(C)c(=O)n(C)c2c1	-4.8%
CCOC(=O)c1cc2ccccc2nc1C	12.8%
CCN(CC)C(=O)N1CCN(C(=O)c2ccc(C)cn2)CC1	4.3%
CC(Oc1ccc(Cl)cc1)C(=O)Nc1ncccn1 (centres undefined)	30%
O=C(Nc1ccc2oc(-c3ccc4ccccc4c3)nc2c1)c1cccs1	-16.3%
Cc1[nH]nc(-c2ccc(OCc3cnn(-c4ccccc4)c3)cc2O)c1Oc1ccc(Cl)cc1	20.9%
CCCCOc1ccc(NC(=O)CSCC(=O)OCC)cc1	14.3%
CC(C)=C(NC(=O)c1ccco1)C(=O)NCCc1nc2ccccc2[nH]1	-12.2%
O=C(Nc1nnc(CCc2ccccc2)s1)C1CCCO1 (centres undefined)	15.6%

Compound	inhibition
O=C(Nc1ccccc1N1CCN(C(=O)c2ccccc2)CC1)c1ccc2c(c1)OCO2	67% (active)
CC(=O)Nc1ccc(S(=O)(=O)N2CCC(N(C)CCC(C)C)CC2)cc1	2.5%
C/C(=N\NS(=O)(=O)c1cccc([N+](=O)[O-])c1)c1cc2ccccc2o1	8.6%
COc1ccccc1NC(=O)CSc1nnc(-c2ccoc2C)n1CCc1ccccc1	59.8% (active)
COC(=O)CSc1nc(C2CC2)nc2ccccc12	63.2% (active)
CCCSc1nc2c(c(=O)n(C)c(=O)n2C)n1Cc1ccc(C)cc1	17.6%
COc1ccc(C(=O)Nc2c(N)nc(SCC(=O)N3CCC(C)CC3)[nH]c2=O)cc1OC	-6.9%
CC1(C)COC(c2cccn2Cc2ccccc2Cl)=N1	2.4%
O=C(COC(=O)CCC(=O)c1cccs1)NCc1ccco1	5.2%
COc1ccc(-c2c3c(=O)n(C)c(=O)n(C)c3cn2NC(C)=O)cc1	-2.1%
COc1ccccc1NC(=O)COc1ccc(C(=O)OCC(=O)N(C(C)C)C(C)C)cc1OC	56.4% (active)
CN1CCN(CC(O)COCc2ccc3c(c2)OCO3)CC1 (centres undefined)	-20.9%
Cc1ccc(NC(=O)CN2CCC3(O)CCCCC3C2c2ccc3c(c2)OCO3)c(C)c1 (centres undefined)	63.9% (active)
COc1ccc(C(=O)Nc2ccc(S(=O)(=O)NC(C)C)cc2)cc1	42.9%
COc1ccccc1OCc1nc2ccccc2s1	97.6% (active)
O=C(c1cccc(F)c1)N1CCN(c2ccc([N+](=O)[O-])c(N3CCCCC3)c2)CC1	49%
Cc1ccc(CCN2CC(C(=O)O)CC2=O)cc1 (centres undefined)	-0.5%
COC(=O)[C@H](CCSC)NC(=O)Nc1ccc(OC)cc1	38%
C/C(Cl)=C\Cn1c(Nc2cccc(C)c2)nc2c1c(=O)n(C)c(=O)n2C	-5.6%
CN(C)C(=O)c1cc(Br)ccc1Cl	4%
CC1(C)Cc2c(sc3nc(SCC(=O)NCc4ccccc4)n(-c4ccccc4)c(=O)c23)CS1	1.8%
Cc1cccc(-n2cnc(C(=O)Nc3cccnc3)c2)n1	57% (active)
CCn1c(SC)nc(O)c(C(c2ccc(OC)c(O)c2)c2c(O)nc(SC)n(CC)c2=O)c1=O	-2.9%
O=C(NCc1cn2ccsc2n1)Nc1cccc(Cl)c1	13.3%
CCN1CCN(C(=O)c2ccccc2N(C)S(=O)(=O)c2ccc(C)cc2)CC1	-7.6%

Compound	inhibition
O=C(c1ccccn1)c1ncc(C(F)(F)F)cc1Cl	44.3%
O=C(CCc1ccccc1)Nc1ccc(NC(=O)C2CC2)nc1	18.9%
CCOCC(=O)Nc1cc(OC)c(Cl)cc1OC	29.8%
COc1cc(NC(=O)N2CCOCC2)cc(OC)c1	-9.7%
CCOC(=O)CN1C(=O)C(=O)c2cc(C)ccc21	-2.2%
Cc1ccc(-c2csc(N(Cc3ccco3)C(=O)c3cccs3)n2)cc1	68.5% (active)
CNC(=O)Nc1cc(C(C)(C)C)no1	32.3%
CCCc1ccc(OCC(=O)NNC(=S)NC(=O)c2ccco2)cc1	8.7%
CCOC(=O)CSc1nccc(N(C)C)c1C#N	25.5%
COc1ccc(C2C=C(c3ccc(Br)cc3)Nc3nc(NS(C)(=O)=O)nn32)cc1 (centres undefined)	3.9%
O=C(CSc1nnc(-c2cccs2)n1-c1ccccc1)N1CCN(C(=O)c2ccco2)CC1	-0.7%
CCOC(=O)C1CCN(C(=O)CSc2cc(=O)n(C)c3ccccc23)CC1	2.4%
CCOC(=O)c1cnc(SCC(=O)NCc2ccco2)nc1N	-1.2%
c1cnc(NC2C3CC4CC(C3)CC2C4)nc1 (centres undefined)	26%
CCOCCn1c(C(C)C)nc2ccccc21	15.5%
Cc1ccccc1OC(=O)Cn1c(C(F)(F)F)nc2ccccc21	35.4%
CCc1ccc(/C=N/NC(=O)c2ccc(OC3CCCC3)cc2)s1	25.8%
Cc1ccc(CCn2c3c(c4ccccc42)CN(C)CC3)cn1	7.8%
CC(C)C(=O)N1CCN(CCN=CC2=C(O)CC(c3ccco3)CC2=O)CC1 (centres undefined)	2.8%
CCOc1ccccc1NC(=O)C1CCC(CNc2c(N3CCOCC3)c(=O)c2=O)CC1 (centres undefined)	-13.1%
Cc1csc(NC(=O)C2CCCN2C(=O)OCC(C)C)n1 (centres undefined)	29.2%
CC(C)(C)c1cc2cccnc2n1Cc1ccccc1	13.8%
Cc1cccc(Nc2ccccc2C(=O)NCc2ccco2)c1C	22.7%
O=C(Cc1cccs1)N1CCCC(c2nc(-c3ccc(S(=O)(=O)N4CCCC4)cc3)no2)C1 (centres undefined)	7.4%
CCCc1[nH]nc2c1C(c1c(C)nn(-c3ccccc3)c1Cl)C(C#N)=C(N)O2 (centres undefined)	49.2%

Compound	inhibition
CS(=O)(=O)N(CC(=O)N1CCN(c2ccc(F)cc2)CC1)C1CCCCC1	6.9%
CCOc1ccc(NC(=O)CC2NCCNC2=O)cc1 (centres undefined)	1.1%
Cc1ccc(N(Cc2ccc(C(=O)Nc3ccccc3C(=O)NCc3ccco3)cc2)S(C)(=O)=O)cc1C	87.7% (active)
Cc1cc(C)nc(NC(=O)Nc2ccccc2C(F)(F)F)n1	21%
CCOc1ccc(C(=O)Nc2cc(OC)ccc2OC)cc1	77% (active)
COc1ccccc1N1CCN(C(=O)Cn2nnc(-c3cccs3)n2)CC1	46.2%
CCOC(=O)C1=C(CNC2CCCCC2)NC(=O)NC1c1cc(C)ccc1C (centres undefined)	97.1% (active)
CCCCOC(=O)Cn1c(=N)n(CCN(CC)CC)c2ccccc21	-29.6%
O=c1[nH]c(-c2ccccc2)c(-c2ccccc2)[nH]1	1.3%
CCOC(=O)c1c(NC(=O)CCl)sc(C(=O)N(CC)CC)c1C	56.1% (active)
Cc1nn(-c2ccccc2)c(C)c1C(=O)OCC(=O)NC(=O)NC1CCCCC1	28.3%
CCc1ccc(NC(=O)CSc2nc3ccccc3c(=O)n2CCN2CCOCC2)cc1	34.4%
CCOc1ccc(/C(O)=C2/C(=O)C(=O)N(Cc3cccnc3)C2c2ccc(N(C)C)cc2)c(C)c1 (centres undefined)	3.8%
O=C(c1cccc(S(=O)(=O)N2CCOCC2)c1)N1CCOCC1	-6.3%
CCNC(=O)NC(=O)C(C)OC(=O)c1cc(S(=O)(=O)N2CCCCCC2)ccc1OC (centres undefined)	66% (active)
COC(=O)c1cc(NC(=O)CN2CCC(C(N)=O)(N3CCCCC3)CC2)cc(C(=O)OC)c1	14.3%
Cn1nnnc1SCC(=O)N1CCN(Cc2ccccc2)CC1	38.9%
Cc1nnc(N(Cc2ccco2)C(=O)c2ccno2)s1	80.5% (active)
COc1ccccc1CNC(=O)CCCNS(=O)(=O)c1cccc2nsnc12	7.7%
COc1ccc(CCNC(=O)c2cc(-c3ccc4c(c3)OCO4)on2)cc1OC	-2.7%
Cc1ccc2cc(CCNC(=O)c3c(-c4ccccc4Cl)noc3C)c(=O)[nH]c2c1	21%
CC(C)C1N=C2c3ccccc3N=C(SCC(=O)c3ccc(O)c(O)c3)N2C1=O (centres undefined)	16.6%
CC(C)NC(=O)NC(=O)COC(=O)c1ccc(NC(=O)CC#N)cc1	0.7%
CC(C)Cn1c(CN(Cc2ccccc2)Cc2ccccc2)nc2c1c(=O)n(C)c(=O)n2C	17.7%
